# According to PubChem BioAssay (Tox21):
# A number with no mark means an inactive call. Inconclusive results are not listed. Entries that show only a call come without a potency. Active and inactive are the calls of the source. Unless noted, the call rests on the fitted dose curve; in most records, active means well fitted curve in the direction sought with a large enough effect in the repeat runs; inconclusive means weak or mixed curves; inactive means no such curve, though single readings can be large; an effect the other way counts as inactive or inconclusive.
# What was measured:
# [1] = qHTS assay to identify small molecule antagonists of the glucocorticoid receptor (GR) signaling pathway - cell viability counter screen (AID 720693); further: nearly all actives have a fitted effect of over 55% in size
# [2] = qHTS assay for identifying genotoxic compounds that show differential cytotoxicity against isogenic chicken DT40 cell lines with known DNA damage response pathways - wild type cell line (AID 743012); further: nearly all actives have a fitted effect of over 60% in size; further: potency means the concentration at half of the fitted maximal effect
# How it was run: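 300 wt DT40 cells/well; cpd (DMSO) pintool-transferred after ~0.5 h at 37 C/5% CO2; 40 h incubation; CellTiter-Glo added, 30 min RT; luminescence read.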
# [3] = qHTS assay to identify small molecule antagonists of the androgen receptor (AR) signaling pathway - cell viability counter screen (AID 743033; further: nearly all actives have a fitted effect of over 45% in size)
# [4] = qHTS assay to identify small molecule antagonists of the androgen receptor (AR) signaling pathway using the MDA cell line - cell viability counter screen (AID 743041; further: nearly all actives have a fitted effect of over 45% in size; further: potency means the concentration at half of the fitted maximal effect)
# How it was run: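 Compound exposure lasted 16 h at 37C in MDA-kb2 AR-luc cells stimulated with R1881. Protease-based CellTiter-Fluor reagent was applied for the final 30 min and fluorescence measured.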
# [5] = qHTS assay to identify small molecule antagonists of the thyroid receptor (TR) signaling pathway (AID 743065); further: series mostly up to about 70 µM; nearly all actives have a fitted effect of over 55% in size
# How it was run: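 GH3.TRE-Luc rat pituitary cells (two TREs driving luciferase) were dosed with compound, then stimulated with 1 nM T3 (final) for 23.5 h at 37 C. ONE-Glo luminescence was the read-out, with CellTiter-Fluor fluorescence as the cytotoxicity counter-screen.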
# [6] = system: thyroid hormone receptor (rat, GH3 cells); assay: qHTS assay to identify small molecule agonists of the thyroid receptor (TR) signaling pathway (AID 743066; calls by dose curve)
# [7] = target: Estrogen receptor (Homo sapiens) (UniProt P03372); assay: qHTS assay to identify small molecule antagonists of the estrogen receptor alpha (ER-alpha) signaling pathway (AID 743069; active means well fitted curve in the direction sought with a large enough effect in the signal ratio in the repeat runs, not every such curve was filed as active; the % refers to the signal ratio)
# Chain of Estrogen receptor (Homo sapiens) (P03372 whole entry, looked up): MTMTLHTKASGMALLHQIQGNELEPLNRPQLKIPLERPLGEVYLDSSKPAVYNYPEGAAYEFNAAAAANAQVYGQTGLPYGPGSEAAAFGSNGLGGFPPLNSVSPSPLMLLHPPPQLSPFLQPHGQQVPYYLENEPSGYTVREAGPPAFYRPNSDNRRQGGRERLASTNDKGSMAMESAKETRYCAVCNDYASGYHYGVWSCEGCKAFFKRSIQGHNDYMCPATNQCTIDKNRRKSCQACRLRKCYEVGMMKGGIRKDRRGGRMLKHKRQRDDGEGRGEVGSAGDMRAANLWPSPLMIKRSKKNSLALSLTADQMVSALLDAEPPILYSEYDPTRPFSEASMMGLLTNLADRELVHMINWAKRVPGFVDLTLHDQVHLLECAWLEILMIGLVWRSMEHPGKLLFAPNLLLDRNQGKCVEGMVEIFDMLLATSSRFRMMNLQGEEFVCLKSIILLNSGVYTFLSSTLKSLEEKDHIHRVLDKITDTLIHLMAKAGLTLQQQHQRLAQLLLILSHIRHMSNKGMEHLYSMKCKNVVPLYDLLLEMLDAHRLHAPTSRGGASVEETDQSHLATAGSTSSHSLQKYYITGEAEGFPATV
# How it was run: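 In this cell-based reporter format, GripTite HEK293 cells harbouring ER-alpha-UAS-bla were grown overnight with 2% charcoal-stripped FBS, dosed with DMSO-dissolved compounds, then challenged with 17beta-estradiol. After 18 hr at 37C, beta-lactamase activity was detected by FRET fluorescence.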
# [8] = qHTS assay to identify small molecule antagonists of the estrogen receptor alpha (ER-alpha) signaling pathway - cell viability counter screen (AID 743074; calls by dose curve; further: nearly all actives have a fitted effect of over 45% in size)
# [9] = target: Estrogen receptor (Homo sapiens) (UniProt P03372); assay: qHTS assay to identify small molecule agonists of the estrogen receptor alpha (ER-alpha) signaling pathway (AID 743075; calls by dose curve)
# [10] = target: Estrogen receptor (Homo sapiens) (UniProt P03372); assay: qHTS assay to identify small molecule agonists of the estrogen receptor alpha (ER-alpha) signaling pathway using the BG1 cell line (AID 743079); further: nearly all actives have a fitted effect of over 20% in size; further: potency means the concentration at half of the fitted maximal effect
# [11] = qHTS assay to identify small molecule antagonists of the estrogen receptor alpha (ER-alpha) signaling pathway using the BG1 cell line - cell viability counter screen (AID 743081);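 further: compound given together with 17beta-estradiol as the ER stimulus; nearly all actives have a fitted effect of over 45% in size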; further: potency means the concentration at half of the fitted maximal effect; on activity change, negative = cytotoxicity: series mostly up to about 70 µM
# Aromatase (Homo sapiens) = Aromatase (Homo sapiens) (UniProt P11511); assay: qHTS assay to identify aromatase inhibitors (AID 743083); further: series mostly up to about 70 µM; nearly all actives have a fitted effect of over 55% in size
# Chain of Aromatase (Homo sapiens) (P11511 whole entry, looked up): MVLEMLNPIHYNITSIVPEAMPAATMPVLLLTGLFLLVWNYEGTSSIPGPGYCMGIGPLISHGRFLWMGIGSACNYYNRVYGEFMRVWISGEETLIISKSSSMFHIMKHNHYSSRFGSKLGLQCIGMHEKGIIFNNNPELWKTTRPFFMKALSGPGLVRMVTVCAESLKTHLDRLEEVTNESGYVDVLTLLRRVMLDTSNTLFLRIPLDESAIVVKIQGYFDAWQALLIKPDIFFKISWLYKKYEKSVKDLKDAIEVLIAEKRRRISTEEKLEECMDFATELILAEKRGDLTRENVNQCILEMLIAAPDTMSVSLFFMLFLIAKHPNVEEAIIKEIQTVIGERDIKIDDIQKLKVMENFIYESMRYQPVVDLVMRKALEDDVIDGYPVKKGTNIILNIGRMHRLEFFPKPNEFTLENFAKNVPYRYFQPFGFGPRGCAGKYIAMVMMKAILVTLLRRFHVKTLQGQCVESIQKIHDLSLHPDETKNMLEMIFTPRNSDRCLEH
# [12] = qHTS assay to identify small molecule antagonists of the thyroid receptor (TR) signaling pathway - cell viability counter screen (AID 743064); further: nearly all actives have a fitted effect of over 50% in size; further: potency means the concentration at half of the fitted maximal effect
# How it was run: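 In rat pituitary GH3.TRE-Luc reporter cells co-exposed to compound and 1 nM T3 for 23.5 h, cytotoxicity was assessed with CellTiter-Fluor in the same wells, read by fluorescence.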
# [13] = qHTS assay to identify small molecule antagonists of the estrogen receptor alpha (ER-alpha) signaling pathway using the BG1 cell line (AID 743080; calls by dose curve;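 further: BG1 cells stimulated with 17beta-estradiol alongside compound; series mostly up to about 70 µM; nearly all actives have a fitted effect of over 25% in size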)
# How it was run: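 BG1Luc4E2, endogenous ER-alpha, 4xERE-luc; 5 d charcoal-stripped FBS, phenol red free; 24 h plating; cpd + 17beta-estradiol 21.5 h, 37 C/5% CO2; CellTiter-Fluor viability 30 min, then ONE-Glo luciferase 30 min RT.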
# [14] = qHTS assay for identifying genotoxic compounds that show differential cytotoxicity against isogenic chicken DT40 cell lines with known DNA damage response pathways - Rev3 mutant cell line (AID 743014); further: nearly all actives have a fitted effect of over 55% in size; further: potency means the concentration at half of the fitted maximal effect
# [15] = qHTS assay for identifying genotoxic compounds that show differential cytotoxicity against isogenic chicken DT40 cell lines with known DNA damage response pathways - Rad54/Ku70 mutant cell line (AID 743015); further: nearly all actives have a fitted effect of over 60% in size; further: potency means the concentration at half of the fitted maximal effect
# [16] = target: Androgen receptor (Homo sapiens) (UniProt P10275); assay: qHTS assay to identify small molecule antagonists of the androgen receptor (AR) signaling pathway (AID 743035; active means well fitted inhibition curve with a large enough effect in the signal ratio in the repeat runs, not every such curve was filed as active; the % refers to the signal ratio)
# Chain of Androgen receptor (Homo sapiens) (P10275 whole entry, looked up): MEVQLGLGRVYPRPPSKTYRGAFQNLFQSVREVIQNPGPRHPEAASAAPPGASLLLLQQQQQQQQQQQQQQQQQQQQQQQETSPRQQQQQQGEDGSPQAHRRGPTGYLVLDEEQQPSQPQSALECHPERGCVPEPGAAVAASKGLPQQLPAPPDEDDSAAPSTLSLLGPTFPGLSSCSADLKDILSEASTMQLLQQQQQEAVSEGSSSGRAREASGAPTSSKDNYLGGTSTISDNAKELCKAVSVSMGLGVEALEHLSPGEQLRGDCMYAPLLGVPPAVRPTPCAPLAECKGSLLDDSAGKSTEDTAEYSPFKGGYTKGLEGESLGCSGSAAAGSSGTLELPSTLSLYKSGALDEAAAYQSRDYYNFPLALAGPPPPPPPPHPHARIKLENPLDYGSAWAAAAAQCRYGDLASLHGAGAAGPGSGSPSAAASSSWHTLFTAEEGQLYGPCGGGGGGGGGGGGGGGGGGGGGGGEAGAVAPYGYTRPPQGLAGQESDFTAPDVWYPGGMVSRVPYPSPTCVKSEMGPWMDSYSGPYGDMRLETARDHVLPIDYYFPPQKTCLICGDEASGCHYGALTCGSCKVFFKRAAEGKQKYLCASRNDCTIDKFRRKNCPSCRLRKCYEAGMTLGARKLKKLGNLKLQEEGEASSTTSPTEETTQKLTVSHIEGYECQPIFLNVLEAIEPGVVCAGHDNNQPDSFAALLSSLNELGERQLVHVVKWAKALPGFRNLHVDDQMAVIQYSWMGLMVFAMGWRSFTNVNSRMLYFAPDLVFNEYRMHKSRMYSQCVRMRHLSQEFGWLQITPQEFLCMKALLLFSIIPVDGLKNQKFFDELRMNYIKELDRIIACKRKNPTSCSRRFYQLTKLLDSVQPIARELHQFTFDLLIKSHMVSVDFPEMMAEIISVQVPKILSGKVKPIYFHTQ
# How it was run: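 In this cell-based reporter screen, compounds were tested in concentration series against R1881-activated HEK293 cells expressing beta-lactamase under UAS control; after 16 h at 37C, FRET substrate was added and fluorescence read 2 h later.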
# [17] = target: Androgen receptor (Homo sapiens) (UniProt P10275); assay: qHTS assay to identify small molecule agonists of the androgen receptor (AR) signaling pathway (AID 743036; active means well fitted activation curve with a large enough effect in the signal ratio in the repeat runs, with a control signal flat, not every such curve was filed as active; the % refers to the signal ratio)
# How it was run: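 Cell-based FRET reporter assay: HEK293 line with a UAS-beta-lactamase construct, compounds added in DMSO, 16 h exposure at 37C, then 2 h substrate step at room temperature and fluorescence intensity read.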
# [18] = target: Androgen receptor (Homo sapiens) (UniProt P10275); assay: qHTS assay to identify small molecule agonists of the androgen receptor (AR) signaling pathway using the MDA cell line (AID 743040; further: nearly all actives have a fitted effect of over 20% in size)
# How it was run: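 Testing was done with the MDA-kb2 AR-luc line, a human breast carcinoma stably transfected with MMTV-luciferase containing AR and GR response elements. Cells were exposed 16 h at 37C before ONE-Glo luminescence detection.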
# [19] = target: Androgen receptor (Homo sapiens) (UniProt P10275); assay: qHTS assay to identify small molecule antagonists of the androgen receptor (AR) signaling pathway using the MDA cell line (AID 743042; further: nearly all actives have a fitted effect of over 55% in size)
# How it was run: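 MDA-kb2 breast carcinoma cells carrying MMTV-luciferase (AR/GR responsive) were co-treated with compounds and the agonist R1881 for 16 h at 37C. Inhibition read as ONE-Glo luminescence; CellTiter-Fluor fluorescence measured in parallel for cytotoxicity.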
compound,measurement,setting,value
CC(C)C/C=C(\C=O)c1ccccc1,Potency,[1],inactive
same,Potency,[2],inactive
same,Potency,[3],inactive
same,Potency,[4],inactive
same,Potency,[5],inactive
same,outcome,[6],inactive
same,Potency,[7],inactive
same,outcome,[8],inactive
same,Potency,[9],inactive
same,Potency,[10],61.1 µM (active)
same,Potency,[11],inactive
same,Potency,Aromatase (Homo sapiens),inactive
O=C1c2ccccc2C(=O)C1c1ccc2cc(S(=O)(=O)O)cc(S(=O)(=O)O)c2n1,Potency,[1],inactive
same,Potency,[2],inactive
same,Potency,[3],inactive
same,Potency,[4],52.5 µM (active)
same,Potency,[12],33.1 µM (active)
same,Potency,[5],inactive
same,outcome,[6],inactive
same,Potency,[7],inactive
same,outcome,[8],inactive
same,Potency,[9],inactive
same,Potency,[10],inactive
same,Potency,[13],inactive
same,Potency,[11],52.5 µM (active)
same,Potency,Aromatase (Homo sapiens),inactive
O=C(c1ccc(Cl)cc1)c1ccc(Cl)cc1,Potency,[1],inactive
same,Potency,[14],inactive
same,Potency,[15],inactive
same,Potency,[3],inactive
same,Potency,[16],inactive
same,outcome,[17],inactive
same,outcome,[18],inactive
same,Potency,[4],inactive
same,Potency,[19],inactive
same,Potency,[12],inactive
same,Potency,[5],inactive
same,outcome,[6],inactive
same,Potency,[7],inactive
same,outcome,[8],inactive
same,Potency,[9],inactive
same,Potency,[10],inactive
same,Potency,[13],inactive
same,Potency,[11],inactive
same,Potency,Aromatase (Homo sapiens),inactive
COC(=O)Cc1cccc2ccccc12,Potency,[1],inactive
same,Potency,[14],54.5 µM (active)
same,Potency,[3],inactive
same,outcome,[17],inactive
same,outcome,[18],inactive
same,Potency,[4],inactive
same,Potency,[19],inactive
same,Potency,[7],inactive
same,outcome,[8],inactive
same,Potency,[9],inactive
same,Potency,[10],inactive
same,Potency,[11],inactive
same,Potency,Aromatase (Homo sapiens),inactive
COc1cc(C)c(Cc2cnc(N)nc2N)cc1OC,Potency,[1],inactive
same,Potency,[2],26.6 µM (active)
same,Potency,[15],26.6 µM (active)
same,Potency,[3],inactive
same,Potency,[4],inactive
same,Potency,[7],inactive
same,outcome,[8],inactive
same,Potency,[9],inactive
same,Potency,[10],inactive
same,Potency,[11],inactive
same,Potency,Aromatase (Homo sapiens),inactive
CC/C=C\CCO,Potency,[1],inactive
same,Potency,[14],inactive
same,Potency,[15],inactive
same,Potency,[3],inactive
same,Potency,[4],inactive
same,Potency,[12],inactive
same,Potency,[5],inactive
same,outcome,[6],inactive
same,outcome,[8],inactive
same,Potency,[11],inactive
OCCOc1cccc(OCCO)c1,Potency,[1],inactive
same,Potency,[2],inactive
same,Potency,[3],inactive
same,Potency,[4],inactive
same,Potency,[12],inactive
same,outcome,[6],inactive
same,outcome,[8],inactive
same,Potency,[11],inactive
same,Potency,Aromatase (Homo sapiens),inactive
CCCCCCCCCCCCSCCOCCO,Potency,[1],inactive
same,Potency,[14],inactive
same,Potency,[15],inactive
same,Potency,[3],inactive
same,Potency,[4],inactive
same,Potency,[12],inactive
same,outcome,[6],inactive
same,Potency,[7],inactive
same,outcome,[8],inactive
same,Potency,[9],inactive
same,Potency,[10],inactive
same,Potency,[13],inactive
same,Potency,[11],inactive
same,Potency,Aromatase (Homo sapiens),inactive
COC=O,"viability change, negative = cytotoxic",[1],-0.963% [at 7.04 µM]
same,Potency,[14],4.48 µM (active)
same,"activity change, negative = cytotoxicity",[3],-27.8% [at 7.04 µM]
same,"viability change, negative = cytotoxic",[4],12.8% [at 8.47 µM]
same,"activity change, negative = cytotoxic",[12],17.8% [at 8.44 µM]
same,"activity, negative = inhibition",[5],9.66% [at 8.44 µM]
same,activation,[6],0.249% [at 8.08 µM]
same,"activity, negative = inhibition",[7],29% [at 6.71 µM]
same,"activity, negative = cytotoxicity",[8],7.46% [at 6.72 µM]
same,activation,[9],2.27% [at 6.71 µM]
same,activation,[10],11.2% [at 8.47 µM]
same,"activity change, negative = inhibition",[13],1.93% [at 8.47 µM]
same,"activity change, negative = cytotoxicity",[11],4.5% [at 8.47 µM]
same,"activity, negative = inhibition",Aromatase (Homo sapiens),2.56% [at 8.47 µM]
CCc1c(C)[nH]c2c1C(=O)C(CN1CCOCC1)CC2 (stereo not given),Potency,[1],inactive
same,Potency,[14],inactive
same,Potency,[15],inactive
same,Potency,[4],inactive
same,Potency,[12],inactive
same,Potency,[5],inactive
same,outcome,[6],inactive
same,outcome,[8],inactive
same,Potency,[11],inactive
CC(C)NC(=O)c1ccccc1N,Potency,[1],inactive
same,Potency,[14],inactive
same,Potency,[15],inactive
same,Potency,[3],inactive
same,Potency,[4],inactive
same,Potency,[12],inactive
same,Potency,[5],inactive
same,outcome,[6],inactive
same,Potency,[7],inactive
same,outcome,[8],inactive
same,Potency,[9],inactive
same,Potency,[10],inactive
same,Potency,[13],inactive
same,Potency,[11],inactive
same,Potency,Aromatase (Homo sapiens),inactive
CCCCCCC/C=C/C=O,Potency,[1],inactive
same,Potency,[14],inactive
same,Potency,[15],43.3 µM (active)
same,Potency,[4],inactive
same,Potency,[12],inactive
same,outcome,[6],inactive
same,outcome,[8],inactive
same,Potency,[9],inactive
same,Potency,[10],inactive
same,Potency,[13],inactive
same,Potency,[11],inactive
same,Potency,Aromatase (Homo sapiens),inactive
C=CC(=O)NC(C)(C)C,Potency,[1],inactive
same,Potency,[14],inactive
same,Potency,[15],inactive
same,Potency,[3],inactive
same,Potency,[4],inactive
same,Potency,[12],inactive
same,Potency,[5],inactive
same,outcome,[6],inactive
same,Potency,[7],inactive
same,outcome,[8],inactive
same,Potency,[9],inactive
same,Potency,[10],inactive
same,Potency,[13],inactive
same,Potency,[11],inactive
same,Potency,Aromatase (Homo sapiens),inactive
CCCCCCCCS,Potency,[1],inactive
same,Potency,[14],inactive
same,Potency,[15],inactive
same,Potency,[3],inactive
same,Potency,[4],inactive
same,Potency,[5],inactive
same,outcome,[6],inactive
same,Potency,[9],inactive
same,Potency,[10],inactive
same,Potency,[13],inactive
same,Potency,[11],inactive
same,Potency,Aromatase (Homo sapiens),inactive
CCc1ccc2c(c1)C(=O)c1ccccc1C2=O,Potency,[1],inactive
same,Potency,[2],inactive
same,Potency,[15],inactive
same,Potency,[12],inactive
same,Potency,[5],inactive
same,outcome,[6],inactive
same,outcome,[8],inactive
same,Potency,[9],inactive
same,Potency,[10],27.3 µM (active)
same,Potency,[11],inactive
same,Potency,Aromatase (Homo sapiens),inactive
Cc1c(N=C=O)cccc1N=C=O,Potency,[1],inactive
same,Potency,[14],inactive
same,Potency,[15],inactive
same,Potency,[3],inactive
same,Potency,[16],inactive
same,outcome,[17],inactive
same,outcome,[18],inactive
same,Potency,[4],inactive
same,Potency,[19],inactive
same,Potency,[12],inactive
same,outcome,[6],inactive
same,Potency,[7],inactive
same,outcome,[8],inactive
same,Potency,[9],inactive
same,Potency,[10],inactive
same,Potency,[13],inactive
same,Potency,[11],inactive
same,Potency,Aromatase (Homo sapiens),inactive
O=c1c2ccccc2oc2ccccc12,Potency,[1],inactive
same,Potency,[14],61.1 µM (active)
same,Potency,[15],inactive
same,Potency,[3],inactive
same,Potency,[4],inactive
same,Potency,[5],inactive
same,outcome,[6],inactive
same,Potency,[9],inactive
same,Potency,[10],48.6 µM (active)
same,Potency,[11],inactive
same,Potency,Aromatase (Homo sapiens),inactive
O=P(c1ccccc1)(c1ccccc1)c1ccccc1,Potency,[1],inactive
same,Potency,[14],61.1 µM (active)
same,Potency,[15],61.1 µM (active)
same,Potency,[3],inactive
same,Potency,[4],inactive
same,Potency,[12],inactive
same,outcome,[6],inactive
same,Potency,[7],inactive
same,outcome,[8],inactive
same,Potency,[9],inactive
same,Potency,[10],inactive
same,Potency,[13],inactive
same,Potency,[11],inactive
same,Potency,Aromatase (Homo sapiens),inactive
O=C1c2ccccc2C(=O)C1c1ccc2ccccc2n1,Potency,[1],inactive
same,Potency,[14],inactive
same,Potency,[15],1.91 µM (active)
same,Potency,[3],inactive
same,Potency,[4],inactive
same,Potency,[12],inactive
same,Potency,[5],inactive
same,outcome,[6],inactive
same,Potency,[7],inactive
same,outcome,[8],inactive
same,Potency,[9],inactive
same,Potency,Aromatase (Homo sapiens),inactive
